Assay outcomes: PubChem BioAssay, Broad Institute
NOMO-1 viab: STK33 inhibitor candidate reducing NOMO-1 cell viability. NOMO-1 AML viability, CellTiter-Glo luminescence, 72 h. AID 2330. 37,000 tested, 7.5% active. inhibition, % (concentration not given with the values); in the data active means inhibition above about 80%
PD-1 reversal: reversal of PD-1 mediated T-cell inhibition; primary human CD4 T cells, PD-L1 beads, CellTiter-Glo 96 h; activation, % (test concentration not listed); 29,000 tested, under 10 active; call rule not given here;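 further: 0% = median vehicle wells and 100% = positive control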
ROS inducer: inducers of reactive oxygen species in cancer cells; U2OS ROS induction, H2DCF-DA fluorescence; ROS induction (% of piperlongumine), % at 10 µM; 46,000 tested, 2% active; AID 624156; in the data active means ROS induction above about 79%, passing the limit was not always enough;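 further: 0% = DMSO vehicle median and 100% = reference compound median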
Active calls of the source: *; . = no result shown. The entries come from a sample that favours hits as a whole.

SMILES | NOMO-1 viab | PD-1 reversal | ROS inducer
C[C@H](CO)N1C[C@H](C)[C@@H](CN(C)C(=O)Nc2cccc3ccccc23)Oc2c(NC(=O)Nc3ccc(F)cc3)cccc2C1=O | 21 | 0 | -2
O=C1/C(=C/c2ccccc2O)N=C2CCCCCN12 | . | . | 36
CCSC1=C(C#N)C(c2ccc(Cl)cc2)C(C(=O)OC(C)(C)C)=C(C)N1 (centres undefined) | . | . | 14
C[C@H]1CN([C@@H](C)CO)C(=O)c2cccc(NS(=O)(=O)c3ccc(Cl)cc3)c2O[C@@H]1CN(C)Cc1ccc(C(=O)Nc2ccccc2N)cc1 | 126* | -3 | 10
CCCN1C(=O)C(O)(CC(=O)c2ccc(OC)c([N+](=O)[O-])c2)c2ccccc21 (centres undefined) | 118* | . | .
CC(C)NC(=O)Nc1ccc2c(c1)C(=O)N([C@@H](C)CO)C[C@H](C)[C@@H](CN(C)Cc1ccc(C(=O)Nc3ccccc3N)cc1)O2 | . | . | -6
CCC(C(=O)Nc1cccc(C)c1C)n1nc(C)c2sc3ccccc3c2c1=O (centres undefined) | . | . | 3
C[C@H]1CN([C@@H](C)CO)C(=O)c2cccc(NC(=O)c3ccc(-c4nccs4)cc3)c2O[C@H]1CN(C)Cc1ccncc1 | 12 | . | 3
O=C1c2ccccc2C(=O)N1CN1CCCCC1 | . | . | -12
C/C(=C/CO)CC[C@@H]1[C@@](C)(O)CCC2C(C)(C)CCC[C@]21C (some centres undefined) | 101* | -3 | 0
C=C(C(=O)O[C@H]1C/C(C)=C\CC/C(CO)=C\[C@H]2OC(=O)C(=C)[C@H]12)C(O)CO (some centres undefined) | 19 | -3 | -6
CC(=O)Nc1nonc1-c1nc2ccccc2n1Cc1cccc2ccccc12 | 118* | . | .
O=C(CCC1CCCCC1)NCCC12CC3CC(CC(C3)C1)C2 | . | . | 16
CN(CCC#N)C(=O)c1nn(C)c2c1COc1ccccc1-2 | . | . | -11
O=C(CSc1nc2ccccc2c(=O)n1C1CC1)c1ccc(Cl)cc1 | . | . | 1
COc1cccc(OC)c1C(=O)N1CCN(C(=O)COc2ccc(Cl)cc2)CC1 | . | . | -4
C=CCN1C(=O)[C@]2(O[C@H](CCO)[C@@H]([Si](C)(C)c3ccc(OC)cc3)[C@@H]2C)c2cc(NC(C)=O)ccc21 | . | . | 18
Cn1c(SCC(=O)n2c3c(c4ccccc42)CCCC3)nnc1-c1ccco1 | 109* | -3 | 12
O=C(NC1CCCC1)c1ccc2c(c1)N(Cc1ccccc1)C(=O)CS2 | . | . | 7
Cc1ccc(S(=O)(=O)N2Cc3ccccc3C(C)CC23CCCCC3)cc1 (centres undefined) | 88* | 0 | -5
COc1ccc(OC)c(C(O)CNC(=O)CN)c1 (centres undefined) | 9 | . | 122*
C[C@@H]1CN([C@@H](C)CO)C(=O)c2cccc(NC(=O)CCCCCC(=O)Nc3ccccc3N)c2O[C@@H]1CN(C)Cc1ccc(Oc2ccccc2)cc1 | 126* | -7 | 136*
FC(F)(F)c1cc(N2CCC(n3cccc3)CC2)c2ccccc2n1 | . | . | 16
COc1ccc(CC(=O)NCC(C)C)cc1 | -3 | 2 | 4
C[C@@H]1CCCCO[C@H](CN(C)Cc2ccc(Cl)c(Cl)c2)[C@@H](C)CN([C@H](C)CO)C(=O)c2cc(NS(=O)(=O)c3ccc(Cl)cc3)ccc2O1 | 116* | -5 | 17
SMILES | NOMO-1 viab | PD-1 reversal | ROS inducer
COc1ccc(C2=NN(C(=O)c3cccs3)C(c3cc4ccccc4nc3Cl)C2)cc1 (centres undefined) | . | . | -2
COc1ccccc1OCCSc1nc2ccccc2o1 | . | . | -22
CCOC(=O)c1[nH]c2cc(OC)c(OC)cc2c1N1C(=O)CCC1=O | . | . | -2
C[C@H]1CN([C@@H](C)CO)C(=O)Cc2cc(NC(=O)Nc3ccc(C(F)(F)F)cc3)ccc2O[C@@H]1CN(C)Cc1ccncc1 | 20 | . | -6
O=C(O)c1ccc(CNCc2ccccc2)s1 | . | . | -14
Clc1ccccc1N=C/C=C1\NN=NC1c1ccc(Br)cc1 (centres undefined) | 47 | 1 | 3
C[C@@H]1CN([C@H](C)CO)C(=O)c2cccc(N(C)C)c2O[C@@H]1CN(C)Cc1ccc(-c2ccccc2)cc1 | 25 | 0 | -3
O/N=C/c1ccc(N2CCOCC2)cc1 | . | . | -10
CCc1ccc(N=Cc2c(O)[nH]c(=S)[nH]c2=O)cc1 | . | . | 25
